Measurements taken from PubChem BioAssay AID624487 (NMMLSC, 2012).
Potency and affinity values are given separately. Calls of active or inactive are those of the source.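 How the source made its calls: active means fitted EC50, the dose giving half the maximal drop in porphyrin signal, under 100 µM; inactive means the rest.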

Each compound was assayed against ATP-binding cassette sub-family B member 6 (Homo sapiens) (UniProt Q9NP58) (assay: ABCB6 transporter inhibitors, porphyrin accumulation, dose response, flow cytometry, K562-ABCB6 cells, cherry pick 02 (AID 624487)). Details: 1 h; series mostly up to 100 µM.
Sequence of ATP-binding cassette sub-family B member 6 (Homo sapiens) (Q9NP58 whole entry, looked up): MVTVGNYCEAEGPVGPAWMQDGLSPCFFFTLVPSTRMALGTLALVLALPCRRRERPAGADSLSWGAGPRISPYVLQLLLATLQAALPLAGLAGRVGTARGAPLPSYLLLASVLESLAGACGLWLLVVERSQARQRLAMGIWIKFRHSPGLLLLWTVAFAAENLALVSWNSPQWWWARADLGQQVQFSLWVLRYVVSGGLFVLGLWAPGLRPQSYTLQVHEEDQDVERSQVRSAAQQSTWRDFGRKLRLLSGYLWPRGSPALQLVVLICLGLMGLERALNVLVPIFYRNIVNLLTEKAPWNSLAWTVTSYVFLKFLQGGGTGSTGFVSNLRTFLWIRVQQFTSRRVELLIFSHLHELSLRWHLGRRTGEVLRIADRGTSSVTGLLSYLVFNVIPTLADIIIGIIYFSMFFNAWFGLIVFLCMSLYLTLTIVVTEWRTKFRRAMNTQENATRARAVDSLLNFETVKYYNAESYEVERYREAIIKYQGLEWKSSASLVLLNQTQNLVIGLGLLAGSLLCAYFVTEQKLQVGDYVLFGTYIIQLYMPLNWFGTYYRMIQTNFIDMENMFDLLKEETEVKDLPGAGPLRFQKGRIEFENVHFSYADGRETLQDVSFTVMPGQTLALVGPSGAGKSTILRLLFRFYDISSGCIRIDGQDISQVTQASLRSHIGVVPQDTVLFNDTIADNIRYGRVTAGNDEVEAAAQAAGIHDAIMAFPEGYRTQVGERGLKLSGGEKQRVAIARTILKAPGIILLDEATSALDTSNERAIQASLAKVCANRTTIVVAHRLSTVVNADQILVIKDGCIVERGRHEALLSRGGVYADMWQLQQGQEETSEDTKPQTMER

outcome, inactive:
Cc1cccc(CS(=O)(=O)c2ncc(Cl)c(C(=O)Nc3nnc(C(C)C)s3)n2)c1
CCOC(=O)c1ccc(NC(=O)c2nc(S(=O)(=O)Cc3ccccc3)ncc2Cl)cc1
Cc1nnc(NC(=O)c2nc(S(=O)(=O)Cc3ccccc3C)ncc2Cl)s1
Cc1ccc(CS(=O)(=O)c2ncc(Cl)c(C(=O)Nc3ccc(OC(F)F)cc3)n2)cc1
CCCc1nnc(NC(=O)c2nc(S(=O)(=O)Cc3ccc(C)cc3)ncc2Cl)s1
CCc1nnc(NC(=O)c2nc(S(=O)(=O)Cc3cccc(C)c3)ncc2Cl)s1
COc1ccc(NC(=O)c2nc(S(=O)(=O)Cc3cccc(C)c3)ncc2Cl)c(OC)c1
CCc1nnc(NC(=O)c2nc(S(=O)(=O)Cc3ccccc3)ncc2Cl)s1
CC(C)c1nnc(NC(=O)c2nc(S(=O)(=O)Cc3ccc(F)cc3)ncc2Cl)s1
Cc1nnc(NC(=O)c2nc(S(=O)(=O)Cc3ccccc3)ncc2Cl)s1
CCOc1ccccc1NC(=O)c1nc(S(=O)(=O)Cc2ccccc2)ncc1Cl
COc1ccc(OC)c(NC(=O)c2nc(S(=O)(=O)Cc3ccccc3)ncc2Cl)c1
Cc1ccc(CS(=O)(=O)c2ncc(Cl)c(C(=O)Nc3nnc(C)s3)n2)cc1
